Source: PubChem BioAssay (NCATS)
Records with an inconclusive call do not appear. Where a call stands in place of a potency, no number is given. Values without a mark were called inactive. The source made the active and inactive calls. Calls follow the shape of the dose curve; as a rule, active = well fitted cell-killing curve with a large enough effect; inconclusive = small, poorly fitted or top-dose-only effect, or effect the other way; inactive = flat fitted curve, though single readings scatter.

Columns and labels:
Assay in all cases: Primary qHTS to identify gynecologic anti-cancer compounds using libraries of approved drugs and bioactive compounds (AID 1345084); also: nearly all actives have a fitted effect of over 55% in size
[1] = test system: CAOV3; settings: Gynecologic cancer cell panel viability, ATPlite luminescence, 48 h; series mostly up to 57.5 µM
Outline: (§1)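 Five-point cytotoxicity, 48 h drug exposure at 37 C, 5% CO2, on cells seeded 16 h beforehand. ATP content read by ATPlite luminescence.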

[2] = test system: CASKI; settings: Gynecologic cancer cell panel viability, ATPlite luminescence, 48 h; series mostly up to 57.5 µM
Outline: as §1

[3] = test system: Es-2; settings: Gynecologic cancer cell panel viability, ATPlite luminescence, 48 h; series mostly up to 57.5 µM
Outline: as §1

[4] = test system: HeLa; settings: Gynecologic cancer cell panel viability, ATPlite luminescence, 48 h; series mostly up to 57.5 µM
Outline: as §1

[5] = test system: Hek293T; settings: Gynecologic cancer cell panel viability, ATPlite luminescence, 48 h, control line for the selectivity index; series mostly up to 57.5 µM
Outline: as §1

[6] = test system: JEG-3; settings: Gynecologic cancer cell panel viability, ATPlite luminescence, 48 h; series mostly up to 57.5 µM
Outline: as §1

[7] = test system: OV90; settings: Gynecologic cancer cell panel viability, ATPlite luminescence, 48 h; series mostly up to 57.5 µM
Outline: as §1

[8] = test system: PA-1; settings: Gynecologic cancer cell panel viability, ATPlite luminescence, 48 h; series mostly up to 57.5 µM
Outline: as §1

[9] = test system: SKOV3; settings: Gynecologic cancer cell panel viability, ATPlite luminescence, 48 h; series mostly up to 57.5 µM
Outline: as §1

[10] = test system: Tov-21-G; settings: Gynecologic cancer cell panel viability, ATPlite luminescence, 48 h; series mostly up to 57.5 µM
Outline: as §1
Potency is read from the fitted curve at half-maximal effect.

SMILES	Potency [1]	Potency [2]	Potency [3]	Potency [4]	Potency [5]	Potency [6]	Potency [7]	Potency [8]	Potency [9]	Potency [10]
CC1=C2C[C@H]3[C@@H](CC=C4C[C@@H](O)CC[C@@]43C)[C@@H]2CC[C@]12O[C@@H]1C[C@H](C)CN[C@H]1[C@H]2C	inactive	inactive	inactive	inactive	inactive	inactive	inactive	inactive	inactive	inactive
COC(=O)C1(C)CCC(O)C2(C)c3c(O)cc(C(C)C)cc3C(O)C(OC(C)=O)C12 (configuration not stated)	inactive	inactive	inactive	inactive	inactive	inactive	inactive	inactive	inactive	inactive
CCC(C)(C#N)O[C@@H]1O[C@H](CO)[C@@H](O)[C@H](O)[C@H]1O (some centres not stated)	inactive	inactive	inactive	inactive	inactive	inactive	inactive	inactive	inactive	inactive
N#C[C@@H](O[C@@H]1O[C@H](CO[C@@H]2O[C@H](CO)[C@@H](O)[C@H](O)[C@H]2O)[C@@H](O)[C@H](O)[C@H]1O)c1ccccc1	inactive	inactive	inactive	inactive	inactive	inactive	inactive	inactive	inactive	inactive
CN1[C@H]2C[C@H](OC(=O)[C@H](CO)c3ccccc3)C[C@@H]1[C@@H](O)C2	inactive	inactive	inactive	inactive	inactive	inactive	inactive	inactive	inactive	inactive
COC(=O)C12C(=O)C(C)(O)C(=O)C1(C)C(C)=CC1C34CCC(OC3=O)C(C)(CO)C4CCC12C (configuration not stated)	inactive	inactive	inactive	inactive	inactive	inactive	inactive	inactive	inactive	inactive
C[C@H]1C(=O)O[C@H]2[C@H](O)[C@]34C5OC(=O)[C@]3(O[C@@H]3OC(=O)[C@H](O)C34[C@H](C(C)(C)C)[C@H]5O)C12O (some centres not stated)	inactive	inactive	inactive	inactive	inactive	inactive	inactive	inactive	inactive	inactive
CCOc1ccccc1-n1c(C(C)N2CCN(C(=O)COc3ccc(Cl)cc3)CC2)nc2ccccc2c1=O (configuration not stated)	inactive	inactive	3980 nM (active)	inactive	–	–	inactive	inactive	inactive	6310 nM (active)
Cc1cccc(NC(=O)N[C@@H]2N=C(c3ccccc3)c3ccccc3N(C)C2=O)c1	inactive	inactive	inactive	inactive	inactive	inactive	inactive	inactive	–	inactive
COC(=O)C1(C)CCC(O)C2(C)c3cc(O)c(C(C)C)cc3C(O)C(OC(C)=O)C12 (configuration not stated)	inactive	inactive	inactive	inactive	inactive	inactive	inactive	–	–	inactive
COC1CC(OC2CCC3(C=O)C(CCC4C3CCC3(C)C(C5=CC(=O)OC5)CCC43O)C2)OC(C)C1OC1OC(CO)C(O)C(O)C1O (configuration not stated)	631 nM (active)	1120 nM (active)	355 nM (active)	282 nM (active)	398 nM (active)	–	891 nM (active)	501 nM (active)	355 nM (active)	199 nM (active)
COC1C(O)C(OC2CCC3(C=O)C(CCC4C3CCC3(C)C(C5=CC(=O)OC5)CCC43O)C2)OC(C)C1OC1OC(CO)C(O)C(O)C1O (configuration not stated)	2000 nM (active)	–	891 nM (active)	1260 nM (active)	1000 nM (active)	2240 nM (active)	3550 nM (active)	–	708 nM (active)	631 nM (active)
O=C(O)c1ccnc2cc(C(OCCN3CCCCC3)c3ccccc3Cl)[nH]c12 (configuration not stated)	inactive	inactive	inactive	inactive	inactive	inactive	inactive	inactive	–	inactive
C[C@H]1O[C@@H](O[C@H]2C[C@@H](O)[C@]3(CO)C4C(CC[C@]3(O)C2)[C@@]2(O)CC[C@H](C3=CC(=O)OC3)[C@@]2(C)C[C@H]4O)[C@@H](O)[C@@H](O)[C@H]1O (some centres not stated)	562 nM (active)	–	355 nM (active)	562 nM (active)	355 nM (active)	–	1120 nM (active)	562 nM (active)	224 nM (active)	178 nM (active)
CO[C@H]1[C@H](O)[C@H](O[C@H]2CC[C@]3(C)C4CC[C@]5(C)[C@H](C6=CC(=O)OC6)CC[C@]5(O)C4CC[C@@H]3C2)O[C@@H](C)[C@@H]1O (some centres not stated)	126 nM (active)	224 nM (active)	79.4 nM (active)	89.1 nM (active)	89.1 nM (active)	178 nM (active)	282 nM (active)	89.1 nM (active)	–	31.6 nM (active)
C[C@H](NC(=O)Cc1cc(F)cc(F)c1)C(=O)N[C@@H]1N=C(c2ccccc2)c2ccccc2N(C)C1=O	–	inactive	inactive	inactive	inactive	inactive	inactive	inactive	–	inactive
N#CC(OC1OC(COC2OC(CO)C(O)C(O)C2O)C(O)C(O)C1O)c1ccccc1 (configuration not stated)	inactive	inactive	inactive	–	inactive	inactive	inactive	inactive	inactive	inactive
COc1cc2c(cc1OC)[C@@]13CCN4CC5=CCO[C@H]6CC(=O)N2[C@H]1[C@H]6[C@H]5C[C@H]43	inactive	inactive	inactive	inactive	inactive	inactive	inactive	inactive	–	inactive
CN1C(=O)N(c2ccc(C#N)c(C(F)(F)F)c2)C(=O)[C@]1(CO)c1ccccc1	inactive	inactive	–	inactive	inactive	inactive	inactive	inactive	inactive	inactive
COc1cc(C)[nH]c(=O)c1CNC(=O)c1c(C)n([C@H](C)C2CCOCC2)c2ccccc12	inactive	inactive	inactive	inactive	inactive	inactive	inactive	inactive	–	inactive
